Values joined by “and” are separate entries in the source; they are usually repeats but may differ in a detail not shown here. Identical values can stand only once. About 840 (0.24%) of roughly 350,000 compounds were called active. The sample holds actives, similar compounds and a random draw of the others, so the mix is not that of the screen. Unmarked numbers belong to inactive results. No stated cut-off is given here; in the data, active means inhibition above about 10%; inactive means the rest.

Chain of Toxin B (Clostridioides difficile) (P18177 whole entry, looked up): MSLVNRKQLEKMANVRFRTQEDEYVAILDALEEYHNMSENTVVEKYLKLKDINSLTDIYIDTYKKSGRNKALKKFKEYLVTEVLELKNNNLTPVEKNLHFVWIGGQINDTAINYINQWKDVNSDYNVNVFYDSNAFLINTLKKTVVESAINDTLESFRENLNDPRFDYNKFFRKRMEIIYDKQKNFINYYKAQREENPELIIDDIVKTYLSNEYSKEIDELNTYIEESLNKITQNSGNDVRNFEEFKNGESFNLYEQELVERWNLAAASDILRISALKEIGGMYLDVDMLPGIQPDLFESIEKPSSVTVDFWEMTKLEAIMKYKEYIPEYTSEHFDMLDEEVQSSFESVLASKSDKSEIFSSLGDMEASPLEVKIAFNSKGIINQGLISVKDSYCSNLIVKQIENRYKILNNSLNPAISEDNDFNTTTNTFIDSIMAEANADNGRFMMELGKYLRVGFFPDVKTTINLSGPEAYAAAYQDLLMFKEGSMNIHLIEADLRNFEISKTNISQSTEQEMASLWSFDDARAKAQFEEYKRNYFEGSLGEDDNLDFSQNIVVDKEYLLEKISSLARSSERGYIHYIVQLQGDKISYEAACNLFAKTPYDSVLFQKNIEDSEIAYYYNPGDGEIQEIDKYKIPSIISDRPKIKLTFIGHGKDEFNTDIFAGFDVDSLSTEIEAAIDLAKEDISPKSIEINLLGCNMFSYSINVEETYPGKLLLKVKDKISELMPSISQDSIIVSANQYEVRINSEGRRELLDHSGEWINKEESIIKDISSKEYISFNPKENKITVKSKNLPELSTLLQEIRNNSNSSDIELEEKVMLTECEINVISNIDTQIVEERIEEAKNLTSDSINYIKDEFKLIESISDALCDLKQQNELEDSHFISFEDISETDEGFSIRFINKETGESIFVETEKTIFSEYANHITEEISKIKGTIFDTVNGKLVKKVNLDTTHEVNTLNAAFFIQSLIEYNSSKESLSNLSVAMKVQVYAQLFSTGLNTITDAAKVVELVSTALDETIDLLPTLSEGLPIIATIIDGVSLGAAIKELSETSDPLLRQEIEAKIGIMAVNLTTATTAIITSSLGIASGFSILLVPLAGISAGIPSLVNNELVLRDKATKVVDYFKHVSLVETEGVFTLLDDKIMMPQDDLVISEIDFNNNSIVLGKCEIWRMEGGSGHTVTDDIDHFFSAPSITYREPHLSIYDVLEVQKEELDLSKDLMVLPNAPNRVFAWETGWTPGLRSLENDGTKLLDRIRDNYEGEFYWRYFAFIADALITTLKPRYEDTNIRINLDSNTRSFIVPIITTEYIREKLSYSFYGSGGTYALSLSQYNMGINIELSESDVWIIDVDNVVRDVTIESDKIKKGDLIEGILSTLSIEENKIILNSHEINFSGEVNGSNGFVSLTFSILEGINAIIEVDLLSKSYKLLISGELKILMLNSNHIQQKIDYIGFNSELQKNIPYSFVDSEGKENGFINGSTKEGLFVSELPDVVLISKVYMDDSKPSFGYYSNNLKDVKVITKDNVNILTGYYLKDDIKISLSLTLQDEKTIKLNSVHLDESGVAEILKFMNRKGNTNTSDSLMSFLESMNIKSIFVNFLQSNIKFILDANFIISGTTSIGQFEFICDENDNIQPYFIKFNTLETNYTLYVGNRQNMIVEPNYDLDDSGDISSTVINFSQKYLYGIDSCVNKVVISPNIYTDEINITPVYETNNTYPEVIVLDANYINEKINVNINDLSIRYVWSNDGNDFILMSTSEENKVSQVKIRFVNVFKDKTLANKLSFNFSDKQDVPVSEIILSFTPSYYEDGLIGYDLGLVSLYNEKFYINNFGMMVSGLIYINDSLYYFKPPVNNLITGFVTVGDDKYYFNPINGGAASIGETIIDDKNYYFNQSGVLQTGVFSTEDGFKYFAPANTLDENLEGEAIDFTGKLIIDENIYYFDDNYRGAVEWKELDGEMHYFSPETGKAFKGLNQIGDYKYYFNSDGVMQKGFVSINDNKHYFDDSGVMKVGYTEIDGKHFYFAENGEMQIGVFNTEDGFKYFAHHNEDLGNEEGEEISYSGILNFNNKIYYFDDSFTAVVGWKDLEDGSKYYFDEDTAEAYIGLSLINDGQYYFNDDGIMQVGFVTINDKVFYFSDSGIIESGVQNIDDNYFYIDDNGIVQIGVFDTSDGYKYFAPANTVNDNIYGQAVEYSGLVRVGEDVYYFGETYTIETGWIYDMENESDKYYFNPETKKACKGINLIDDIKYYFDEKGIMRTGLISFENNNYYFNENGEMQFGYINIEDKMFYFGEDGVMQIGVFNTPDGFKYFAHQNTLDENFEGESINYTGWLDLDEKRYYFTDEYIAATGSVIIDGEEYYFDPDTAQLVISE

This assay has as its target Toxin B (Clostridioides difficile) (UniProt P18177). As to the kind of experiment: TcdB glycohydrolase inhibitors, primary screen, biochemical, single point, plate reader (AID 652162). The conditions noted are these: TcdB glycohydrolase enzymatic assay, at 9.99 µM, stronger effect = higher value.
As to `C[C@H]1CN([C@@H](C)CO)C(=O)Cc2cc(N(C)C)ccc2O[C@@H]1CN(C)S(=O)(=O)c1ccc(F)cc1`, the inhibition (commonly the change of the read-out against control, counted positive when it falls) was -6.02%.
The figure for `COc1ccc(S(=O)(=O)N2CCCCC2)cc1C(=O)NC1CCS(=O)(=O)C1` (stereo not given) is 0.566%.
As to `CC(C)CC#Cc1cnc2c(c1)C(=O)N([C@@H](C)CO)C[C@@H](C)[C@@H](CN(C)C(=O)c1cccnc1)O2`, the inhibition was -0.559%.
Regarding `CCOC(=O)C1=CCC(c2ccc(F)cc2)N(S(=O)(=O)c2ccc(C)cc2)C1` (stereo not given), the inhibition is 1.19%.
With `CCOC(=O)CNC(=O)CSc1ncccc1-c1nc2ccccc2[nH]1`, the inhibition is -7.68%.
On to `CNC[C@H]1OCCCC[C@@H](C)Oc2ccc(NS(C)(=O)=O)cc2C(=O)N([C@@H](C)CO)C[C@H]1C`, for which the inhibition was 0.355%.
In the case of `CO[C@@H]1CN(C)C(=O)c2cc(NC(=O)C3CC3)ccc2OC[C@H](C)N(C(=O)c2ccccc2F)C[C@H]1C`, the inhibition is 0.856%.
Consider `COc1ccccc1NC(=O)N1CC(=O)N2[C@H](C1)[C@H](c1ccc(C#Cc3ccccc3)cc1)[C@@H]2CO`, for which the inhibition is 0.309%.
Turning to `COCC(=O)N1CC[C@@H]2[C@@H](CO)Nc3ccc(-c4ccc(C(=O)N(C)C)cc4)cc3[C@@H]21`, the inhibition was -1.67%.
As to `Cc1ccc(NNC(=O)C2CCC2)cc1C`, the inhibition is 58.9% (active).
Turning to `CCCC(=O)N1CC2(CCN(C(=O)C3CC3)CC2)c2c(n(C)c3cc(OC)ccc23)[C@H]1CO`, the inhibition was -0.231%.
Turning to `C[C@@H]1CN([C@H](C)CO)C(=O)c2cc(NC(=O)NC3CCCCC3)ccc2O[C@@H](C)CCCCO[C@H]1CN(C)C(=O)Nc1ccccc1`, the inhibition was 0.722%.
In the case of `O=C(Cc1ccccn1)N[C@H]1CC[C@H](CCn2cc(-c3ccc(F)cc3)nn2)O[C@H]1CO`, the inhibition was -7.26%.
On to `O=C(N/C(=C\c1ccc(O)cc1)C(=O)N1CCCCC1)c1ccccc1`, for which the inhibition was 14.3% (active).
In the case of `O=c1[nH]c(CN2CCOCC2)nc2scc(-c3ccccc3)c12`, the inhibition is 2.63%.
The figure for `Cc1ccc(-c2ccc(C3[C@H]4CNC[C@@H]3N4S(=O)(=O)c3ccccc3C)cc2)cc1` (stereo not given in full) is -0.326% and -0.213%; for `Cc1nonc1C(=O)N/N=C/c1ccc(O)cc1` it is 5.9%.
For the compound `C=CCn1c(SCc2ccccc2)nc2c1c(=O)[nH]c(=O)n2C`, the inhibition was 1.32%.
With `CNC[C@H]1Oc2cc(-c3ccc(C(=O)N(C)C)cc3)ccc2S(=O)(=O)N([C@@H](C)CO)C[C@@H]1C`, the inhibition is -0.097%.
Turning to `COc1cccc(-n2c(=S)sc3c(=O)n(-c4ccccc4OC)c(SCC4OCCO4)nc32)c1`, the inhibition was 1.51%.
Turning to `C[n+]1ccc(/C=C/c2c[nH]c3ccccc23)cc1`, the inhibition is 1.44%.
Turning to `CNC(=O)C[C@H]1CC[C@H]2[C@H](COc3ccc(NC(=O)c4cccc(F)c4)cc3C(=O)N2C)O1`, the inhibition was -0.293% and -0.193%.
Take `CCC(=O)N(C)C[C@H]1Oc2cc(/C=C/c3ccccc3)ccc2S(=O)(=O)N([C@H](C)CO)C[C@H]1C`: the inhibition is 0.008%.
As for `O=C(CSC1c2ccccc2-c2ccccc21)N/N=C/c1ccccc1`, the inhibition is 2.65%.
For the compound `COCC(=O)Nc1ccc2c(c1)C(=O)N(C)[C@@H]1CC[C@@H](CC(=O)NCC(F)(F)F)O[C@H]1CO2`, the inhibition was 0.945%.
Take `O=C(c1ccncc1)N1CC(=O)N2[C@H](CO)[C@H](c3ccc(-c4ccccc4F)cc3)[C@@H]2C1`: the inhibition is -0.127%.
On to `CCC(=O)N(C)C[C@H]1Oc2cc(C#CC3CC3)ccc2S(=O)(=O)N([C@H](C)CO)C[C@H]1C`, for which the inhibition is -0.263%.
For the compound `O=C(COC(=O)c1cccnc1Cl)NC(=O)NC1CCCCC1`, the inhibition was 1.25%.
In the case of `C[C@H](CO)N1C[C@H](C)[C@H](CN(C)Cc2ccc3c(c2)OCO3)OCCCC[C@H](C)Oc2ccc(NC(=O)c3ccccc3)cc2C1=O`, the inhibition was -0.045%.
For `C[C@@H]1CN([C@@H](C)CO)C(=O)c2cc(-c3ccc(F)cc3)cnc2O[C@@H]1CN(C)Cc1ccc(C(=O)O)cc1`, the inhibition was -1.74%.
Take `O=C(Nc1cccc(Cl)c1)N[C@@H]1CC[C@@H](CCNC(=O)C2CCOCC2)O[C@@H]1CO`: the inhibition was -0.908%.
Turning to `CN1C(=O)c2cc(NC(=O)c3ccccc3)ccc2OC[C@@H]2O[C@H](CC(=O)NCC3CC3)CC[C@@H]21`, the inhibition was 0.093%.
As for `Cc1ccccc1-c1ccc(C2[C@@H]3CN(C(=O)C4CCCCC4)C[C@H]2N3)cc1` (stereo not given in full), the inhibition was -3.88% and 0.934%.
In the case of `COc1cccc2cc(C(N)=O)/c(=N\NC(=O)c3ccccc3)oc12`, the inhibition was -0.164%.
Regarding `CCS(=O)(=O)N1CCC2(CC1)CN(S(=O)(=O)c1ccc(C)cc1)[C@H](CO)c1[nH]c3cc(OC)ccc3c12`, the inhibition is -1.12%.
Take `C[C@@H]1CN([C@@H](C)CO)S(=O)(=O)c2ccc(/C=C/c3ccccc3)cc2O[C@H]1CN(C)C(=O)Nc1cc(F)ccc1F`: the inhibition is -0.621%.
Take `CN(CCOc1ccccc1)Cc1nc2cc(Cl)ccc2c(=O)[nH]1`: the inhibition was -0.715%.
The figure for `CO[C@H]1O[C@H](CO)[C@@H](OC(=O)Nc2ccc(C(F)(F)F)cc2)[C@H](OC(=O)Nc2ccc3c(c2)OCO3)[C@H]1OC(=O)Nc1ccc2c(c1)OCO2` is 0.426%; for `CN(C)c1ccc(C(=S)N2CCN(C(=S)Nc3ccc(Cl)cc3)CC2)cc1` it is 17.4% (active).
Under `CCOc1ccc(C(CC(=O)O)n2cnnn2)cc1OC` (stereo not given) stands 1.46%.
As to `COCCN(C(=O)C(C)C)c1nnc(-c2ccc(C(C)(C)C)cc2)s1`, the inhibition was 10.1% (active).
Consider `CN1C(=O)c2cc(NC(=O)c3cccc(F)c3)ccc2OC[C@@H]2O[C@@H](CC(=O)NCC3CCCCC3)CC[C@H]21`, for which the inhibition is 27.1% (active) and 19.3% (active).
Take `CO[C@@H]1CC[C@@H]2CCOc3c(C#N)cccc3C(=O)N(C)C[C@@H](C)C(=O)N(C)C[C@@H]1O2`: the inhibition is -0.159%.
For `O=C(NN=C1CCC(=NNC(=O)c2cccnc2)CC1)c1cccnc1`, the inhibition is 54% (active).
Turning to `O=C(C[C@H]1CC[C@@H]2[C@H](COC[C@@H](O)CN2CC2CC2)O1)NCC1CC1`, the inhibition is -1.35%.

For the origin of these results see PubChem BioAssay AID652162 (Broad Institute, 2013).
